# High-throughput results (PubChem BioAssay)
# Rab9 prom act – Rab9 promoter activation | Huh7 Rab9 promoter-luciferase reporter, luminescence, 24 h | Potency, µM (highest dose often 9.22 µM), for the others: at the highest dose activation, negative = inhibition, hits mostly activators | 320,000 tested, 2.8% active; note: % of control where 0% means no effect; nearly all actives have a fitted effect of over 60% in size
#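 Quantitative HTS format; Huh7 Rab9-luciferase reporter cells (1500/well) receive compound 2 h post-plating, incubate 24 h at 37 °C, then get luciferase reagent for 10 min before luminescence reading.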
# p53 reactivation – restores transcriptional activity of mutant p53. 320,000 tested, 0.063% active. H1299 p53-A138V BP100-luciferase reporter, luminescence, 24 h. Potency, µM (top dose mostly 92.2 µM), inactives show at the highest dose activity change, positive = activation, actives largely listed as activators; note: % of control where 0% means no effect; nearly all actives have a fitted effect of over 45% in size
#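 p53-null H1299 cells stably carrying temperature-sensitive p53-A138V and a BP100-luciferase reporter were pinned with compounds (4-point, 1:5 series) and held 24 hrs at 37 deg C. Luminescence was read 10 min after detection reagent.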
# ELG1 genotoxic – induces genotoxicity in HEK293T cells with luciferase-tagged ELG1 | HEK293T ELG1-luciferase reporter, luminescence, 16 h | Potency, µM (titrated, usually from 46 µM), inactives show at the highest dose activity change, positive = activation, usual class: activators | 330,000 tested, 1.3% active | AID 504466; note: % of control where 0% means no effect; nearly all actives have a fitted effect of over 60% in size
#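 Screening used a luciferase reporter fused to human ELG1 in HEK293T cells. Luminescence was read on a CCD plate imager after 16 hr exposure and 30 min ONE-Glo incubation.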
# SMN2 splice enh – SMN2 splice variant enhancement; HEK293 SMN2-luciferase splicing reporter, luminescence, 30-36 h; Potency, µM (top dose mostly 46.1 µM), without a hit: top-dose activity change, positive = activation, most hits filed as activators; 210,000 tested, 2.8% active; AID 1458; note: % of control where 0% means no effect; nearly all actives have a fitted effect of over 55% in size
#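 qHTS luciferase splicing reporter: luminescence rises when SMN2 exon 7 is included in transfected HEK293 cells. Compound exposure lasted 30-36 h at 37C, with 4.5 mM final sodium butyrate as control, followed by a ONE-Glo read.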
# FLuc counter – inhibits or activates purified firefly luciferase, miR-21 counter-screen; P08659; purified FLuc, Km substrates, luminescence inhibition; Potency, µM (top dose mostly 57.5 µM), for the others: at the top dose activity change, negative = inhibition, most hits filed as inhibitors; 360,000 tested, 6.9% active; AID 588342;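 note: plate controls were vehicle for no effect and reference inhibitor for full effect; nearly all actives have a fitted effect of over 55% in size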
# Target sequence (P08659 whole entry, looked up): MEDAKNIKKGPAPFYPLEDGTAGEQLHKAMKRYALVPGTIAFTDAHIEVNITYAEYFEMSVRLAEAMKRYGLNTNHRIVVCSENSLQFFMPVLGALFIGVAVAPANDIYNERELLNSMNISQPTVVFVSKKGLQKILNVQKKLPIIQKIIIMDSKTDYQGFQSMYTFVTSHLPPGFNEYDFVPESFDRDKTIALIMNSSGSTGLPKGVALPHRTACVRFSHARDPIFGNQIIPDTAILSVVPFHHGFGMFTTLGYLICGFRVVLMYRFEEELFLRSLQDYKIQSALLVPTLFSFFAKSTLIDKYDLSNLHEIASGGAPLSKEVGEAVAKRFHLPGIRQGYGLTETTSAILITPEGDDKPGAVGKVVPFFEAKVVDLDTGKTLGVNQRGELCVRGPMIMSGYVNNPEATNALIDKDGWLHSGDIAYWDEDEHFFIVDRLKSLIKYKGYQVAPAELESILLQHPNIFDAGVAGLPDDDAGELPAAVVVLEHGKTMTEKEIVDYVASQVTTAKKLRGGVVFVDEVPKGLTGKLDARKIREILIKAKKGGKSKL
#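 Biochemical qHTS of compounds, final roughly 60 µM downward over six points, against 10 nM purified firefly luciferase using Km concentrations of substrates (10 uM D-luciferin, 10 uM ATP) in Tris acetate pH 7.5 buffer; luminescence output.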
# NPC1 promoter act – NPC1 promoter activation; Huh7 NPC1 promoter luciferase reporter, 24 h; Potency, µM (titrated, usually from 9.22 µM), for inactives: top-dose activation, most hits filed as activators; 320,000 tested, 2.4% active; note: % of control where 0% means no effect; nearly all actives have a fitted effect of over 60% in size
#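 Quantitative HTS used a cell-based reporter: Huh7 cells stably bearing the NPC1 promoter upstream of luciferase were treated with compounds for 24 h, and promoter activation was read as luminescence.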
# The depositor's hits bear a star; ? = inconclusive; . = no result shown; [ ] = another dose, or the depositor's remark. Only some compounds are listed: those with a hit (about 7.4% of all), similar ones and a draw of the others. Calls come from the whole dose curve; as a rule, active = well fitted curve in the direction sought with a large enough effect; inconclusive = small, poorly fitted or top-dose-only effect, or another doubt; inactive = no such curve, though single readings can be large; an effect the other way counts as inactive or inconclusive. Potency is the fitted concentration of half-maximal effect.
SMILES,Rab9 prom act,p53 reactivation,ELG1 genotoxic,SMN2 splice enh,FLuc counter,NPC1 promoter act
C=CCn1c(SCC(=O)NC(N)=O)nnc1-c1cc2c(s1)CCC(CC)C2 (centres undefined),-1%,11%,-1%,-30%,?,-4%
Cn1c(=O)c2[nH]c([C@@H]3CC(=O)C[C@H](c4nc5c([nH]4)c(=O)n(C)c(=O)n5C)N3)nc2n(C)c1=O,.,.,.,-3%[9.22 µM],.,.
CCOc1ccc(/C=C2\CCC(C3CCCC3)C2=O)cc1 (centres undefined),4µM*,13%,?,.,0.54µM*,3.5µM*
C=Cc1ccc(Cn2c(C(=O)O)c(CNC3CCCCC3)c3ccc(C)cc32)cc1,.,.,.,.,-7%,.
COc1cc2nc(Nc3ccc(C)c(C)c3)nc(N)c2cc1OC,-12%,18%,13%,-8%,?,0%
Cc1cnc(C(=O)OCc2csc(CC(=O)Nc3ccccc3C)n2)cn1,9%,11%,2%,.,-2%,1%
Cc1ccc(Nc2nc(NCCO)c3ccccc3n2)cc1C,-6%,13%,-13%,.,7.6µM*,2%
CN(Cc1ccco1)C(=O)C1CCCN(c2ncnc3c2nc2n3CCCCC2)C1 (centres undefined),-3%,-4%,-3%,.,1%,-4%
Cc1c(Cl)cccc1NC(=O)CCn1cnnn1,.,.,.,-1%,2%,.
Cc1ccc(-c2nn(-c3ccccc3)cc2CO)cc1,?,?,?,.,15µM*,?
CCc1nc2sc3c(N4CCCCC4)ncnc3c2c2c1CCCC2,.,.,.,-4%,0%,.
COc1ccc(-c2nnc(SCC(=O)Nc3c(Cl)cc(Cl)cc3C(=O)O)o2)cc1,.,4%,-3%,.,.,.
COc1ccc(C(=O)c2no[n+]([O-])c2C(=O)c2ccc(OC)cc2)cc1,-1%,-13%,3%,-95%,-3%,-1%
CN(Cc1cn(-c2ccccc2)nc1-c1ccc(Cl)cc1)C(=O)CCC(=O)O,-11%,-2%,4%,6%,11µM*,7%
O=c1ccc2[n+]([O-])c3ccc(O)cc3oc-2c1,0%,-5%,-10%,.,15µM*,2%
CC(C)N1CC(O)=C(c2nc3ccccc3[nH]2)C1=N,?,11%,?,9%,19µM*,16%
CCOc1ccc(S(=O)(=O)N(C)CC(=O)NC2CC2)cc1,5%,12%,6%,.,5%,1%
CC(C)c1cc(-c2nc(-c3ccc(Br)cc3)no2)n[nH]1,.,.,.,.,13µM*,.
Cc1ccccc1NC(=O)c1ccccc1NC(=O)c1ccccc1Cl,.,.,.,-12%,?,.
COc1cccc(/C=C2\Oc3cc(OCC(=O)N4CCCCC4)ccc3C2=O)c1OC,-7%,?,2%,.,9.5µM*,-5%
COc1ccc2c(c1)c(N1CCCC1=O)c(C(=O)Nc1ccc(Cl)cc1C)n2C,.,.,.,.,-2%,.
COc1ccc(NC(=O)COC(=O)c2c3c(nc4ccccc24)CCCC3)cc1Cl,-12%,8%,-16%,-15%,11µM*,1%
Cc1ccc(SCC(=O)Nc2ccc(N3CCN(C)CC3)c(F)c2)cc1,?,?,?,10%,15µM*,?
COc1ccc(NC(=O)Nc2cc(C)ccc2OC)cc1,-5%,1%,21%,-10%,?,0%
Cc1cc2cc(C)c(NCCNC(=O)c3cccs3)nc2cc1C,-8%,2%,-1%,-23%,1%,0%
CCN1CCN(Cc2ccc(NC(=O)Nc3ccccc3OC)cc2)CC1,?,?,18µM*,.,11µM*,?
O=c1cc(-c2ccc(O)c(O)c2)oc2ccccc12,.,.,.,14µM*,.,.
O=C(Nc1ccc2nsnc2c1)N1CCCCCC1,?,23%,?,-9%,17µM*,21%
COc1cc2ccccc2cc1C(=O)N1CCN(c2nc3c(F)cc(F)cc3s2)CC1,.,.,.,.,-8%,.
